High-throughput results: PubChem BioAssay, National Center for Advancing Translational Sciences (NCATS)
Pf Dd2 inh – qHTS Primary assay for Inhibitors of Plasmodium falciparum Dd2 growth in vitro; P. falciparum Dd2 growth, SYBR Green, 72 h; Potency, µM (highest dose often 28.9 µM), for the others: at the highest dose activity, negative = inhibition, most hits filed as inhibitors; 4.3% of 120,000 active; AID 1347417, 2020; active = well fitted inhibition curve with a large enough effect;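 note: plate controls were DMSO vehicle for no effect and reference drug for full effect; nearly all actives have a fitted effect of over 65% in size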
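Readout: SYBR Green fluorescence, 485 nm excitation, 535 nm emission, after ~16 h lysis at 37C. Before that, Dd2-infected red cells (2.5% hematocrit) grew 72 h with compound, 29 uM top final concentration.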
Active calls of the source: *; i = inactive; [ ] = another dose, or the depositor's remark. Many of the other results were omitted from the sample, so hits are more common in it than they were. Potency is the fitted concentration of half-maximal effect.

SMILES	Pf Dd2 inh
CN1CCN(C(=O)c2ccc3c(c2)N(Cc2ccc(F)cc2)C(=O)c2ccccc2S3=O)CC1 (stereo not drawn)	3.98µM*
O=[S+]1([O-])NCC2(CCN(Cc3ccc(F)cc3)C2)Nc2ccccc21 (stereo not drawn)	-27.4%
Cn1ncc(N2CCN(CC3(O)CCCNC3)CC2)cc1=O (stereo not drawn)	-2.7%
O=C1CC(c2noc(COc3ccc(Cl)cc3)n2)CN1C1CCCCC1 (stereo not drawn)	i
COc1ccccc1-c1cc2nc(C)c(CCC(=O)NCCc3ccc(SC)cc3)c(C)n2n1	12.6µM*
O=C(Cn1c(=O)n(Cc2ccc(C(=O)NCc3ccc4c(c3)OCO4)cc2)c(=O)c2ccccc21)Nc1ccccc1F	i
CCOC(=O)c1cccc(NC(=O)c2ccc3c(c2)N(C)C2CCCCCN2C3=O)c1 (stereo not drawn)	-27.2%
CCc1[nH]nc(C(=O)N2CCC(c3[nH]ncc3-c3cccc(C)c3)CC2)c1C	-15.1%
Cn1cc(CNC(=O)C[C@@H]2C[C@H]3O[C@H](CNCc4ccncc4F)[C@@H](O)[C@H]3O2)cn1	13.5%[44.1 µM]
O=C(CCn1cncn1)N(CC1CCN(Cc2ccccc2F)CC1)CC1CCCO1 (stereo not drawn)	-10.8%
O=C(Nc1ccc(F)cc1)c1ccc(CN2C(=O)NC3(CCOCC3)C2=O)cc1	-22.6%
Cc1c(Cl)cccc1NC(c1ccc(F)cc1)c1nnc(-c2ccccc2)o1 (stereo not drawn)	i
CC1=C[C@@H](CC#N)[C@H](C(C)C)C[C@H]1CC(=O)N1CCN(c2cnccn2)CC1	7.08µM*
N#Cc1ccc(C(=O)N2C[C@@H](Oc3ccccc3)C[C@H]2C(=O)N2CCOCC2)cc1	15.5%
CCc1ccc(C2CC(=O)Nc3c2c(C)nn3-c2nc(C)cc(C)n2)cc1 (stereo not drawn)	11.2µM*
O=C(c1ccco1)n1nc(-c2ccc(Cl)cc2)nc1NCc1ccc(F)cc1	60.9%
C=CCNC(=O)N[C@H]1CCN2C(=O)c3cc(Br)ccc3NC(=O)[C@@H]2C1	-18.3%[44.1 µM]
C=CCNC(=O)Cc1ccc(N(Cc2ccccc2)C(=O)c2ccco2)cc1	i
COc1ccc(NC(=O)Cn2cc(C(=O)C3CC3)c3ccccc32)cc1	0.0%
COc1cccc(CN2CCCC3(C2)NC(=O)c2ccccc2O3)c1 (stereo not drawn)	15.8µM*
COc1ccc(CCNC(=O)CCc2c(C)nc3cc(-c4cccc(F)c4)nn3c2C)cc1OC	-7.0%
O=C(c1cccc(F)c1)N1CCCC(Nc2ccc(F)cc2)C1 (stereo not drawn)	-5.1%
CN1CC2(CCN(C(=O)NCc3ccccc3)CC2)CC1C(=O)N1CCOCC1 (stereo not drawn)	i
CCOC(=O)c1c(NC(=O)c2ccc(OC)cc2)sc2c1CCCCC2	30.3%
Cc1ccccc1NC(=O)c1c(NC(=O)c2ccncc2)sc2c1CCC(C(C)(C)C)C2 (stereo not drawn)	5.62µM*
SMILES	Pf Dd2 inh
CC(=O)N1CC2(CCCN(Cc3cccnc3)C2)Cc2ccccc21 (stereo not drawn)	2.4%
CCOc1ccc(CNC(=O)c2cnc(SC)nc2CC)cc1	i[5.79 µM]
Clc1ccc(CNc2ncnc3onc(-c4ccc(Cl)cc4)c23)cc1	i
Cc1ccccc1CN1Cc2nc(-c3cnn(Cc4ccccc4)c3)ccc2OCC1=O	-39.9%[44.1 µM]
Cc1ccccc1NC(=O)c1ccc2c(c1)c(C)c(C)n2Cc1ccccc1	-3.4%
O=C1CCN(S(=O)(=O)c2ccc3c(c2)OCCO3)CCCCCCN1	i
COc1cc(Cl)ccc1C(=O)N1CCC(Oc2ccc(C(=O)N(C)C)cn2)CC1	-12.6%
CN(Cc1cc2n(n1)CCNC2)Cc1nc2ccsc2c(=O)[nH]1	-18.8%
CCOc1ccc(NC(=O)Cn2nc(Cc3ccncc3)c3ccccc3c2=O)cc1	-8.1%
COc1ccc(NC(=O)CSc2nc3ccccc3n2CC(=O)Nc2cccc(C)c2C)cc1	2.1%
COCCN1C(=O)c2ccccc2C(C(=O)Nc2nnc(COC)s2)C12CCCCC2 (stereo not drawn)	-26.0%
Cc1ccccc1Oc1c(CCC(=O)NC2CC2)c(C)nn1-c1ccc(F)cc1	-20.7%
Cc1ccccc1NC(=O)Cn1c(=O)n(CCCC(=O)NCc2ccc3c(c2)OCO3)c(=O)c2ccccc21	22.2%
Cc1ccc(CN2C(=O)OC(c3cccc(NC(=O)c4ccccc4)c3)C2C(=O)NCCC(C)C)cc1 (stereo not drawn)	7.08µM*
COc1ccc(NC(=O)CCC2CCN(C(=O)c3ccc(OC)o3)CC2)c(OC)c1	i
CCC(O)c1nc2ccccc2n1Cc1cccc(Cl)c1 (stereo not drawn)	-22.8%
COc1ccc(Cl)cc1C(C(=O)O)N1CCN(c2ncccc2C)CC1 (stereo not drawn)	-4.1%
CCOc1ccccc1N1CC(c2nc3ccccc3n2CCCOc2ccccc2OC)CC1=O (stereo not drawn)	i
COc1ccccc1-c1nnc2n1C(C(=O)NCCc1ccc(Cl)cc1)CC2 (stereo not drawn)	1.78µM*
COc1cc2c(cc1OCC1CC1)NC(=O)C21CCN(Cc2ccccc2O)CC1	-25.2%[44.1 µM]
COC[C@@H]1CN(C(=O)c2cccc(F)c2)C[C@H]1C(N)=O	27.3%
O=C(C1CCCC1)N1CC2(CCN(Cc3cccnc3)C2)Cc2ccccc21 (stereo not drawn)	6.31µM*
O=C(CCn1ccn2nc3c(c2c1=O)CCCC3)Nc1cc(F)cc(F)c1	i
COc1ccc(NC(=O)N2CCC3(CC2)CC(OC)CCO3)cc1 (stereo not drawn)	11.1%
COc1ccccc1NC(=O)c1c(NCc2sccc2C)sc2c1CCCCC2	11.2µM*
CCOC(=O)c1ccccc1NC(=O)CN1C(=O)CC(c2ccccc2)Sc2ccccc21 (stereo not drawn)	i
Cc1ccc(N2Cc3c(NC4CCCC4)ncnc3N(C)CC2=O)cc1	-12.9%
COc1ccc(C(=O)/C=C/c2cn(CC(O)CN3CCc4ccccc43)c3ccccc23)cc1 (stereo not drawn)	-3.4%
